Measured values from PubChem BioAssay AID1159580 (chemical genetic matrix, 2015).
Hit rate of the full screen: of about 5,500 compounds, about 2,000 (36%) were called active. Not shown: some 18% with an inconclusive outcome. Some of the results follow. Values without a mark were called inactive. No stated cut-off is given here; in the data, active means normalized growth mostly below about 0.91 (no sharp cut-off); inconclusive means no clear call, values can overlap the other calls; inactive means mostly above about 0.92.

Test: chemical genetic growth profiling, strain panel (AID 1159580);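 further: tested at 20 µM; growth read once vehicle control cultures reached saturation at 30 °C; 1 = growth at the plate median or of vehicle wells; lower values mean less growth of the strain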
Settings: S. cerevisiae deletion strains, growth OD
[1] = locus YHR030C, strain SLT2, active compounds read low
[2] = locus YHR079C, strain IRE1, active compounds read low
[3] = locus YJL095W, strain BCK1, active compounds read low
[4] = locus YJR066W, strain TOR1, active compounds read low
[5] = locus YLR113W, strain HOG1, active compounds read low
[6] = locus YNL183C, strain NPR1, active compounds read low
[7] = locus YOR231W, strain MKK1, active compounds read low
[8] = locus YPL256C, strain CLN2, active compounds read low

With `OC1(C(F)(F)F)CC(C23CC4CC(CC(C4)C2)C3)=NN1` (centres undefined) the normalized growth (locus YAR019C, strain CDC15, active compounds read low) was 0.867 (active), the normalized growth (locus YBL105C, strain PKC1, active compounds read low) was 0.905 and the normalized growth (locus YBR135W, strain CKS1, active compounds read low) was 0.898. The normalized growth (locus YBR136W, strain MEC1, active compounds read low) was 0.889 (active), the normalized growth (locus YBR160W, strain CDC28, active compounds read low) was 0.891 (active) and the normalized growth (locus YDL017W, strain CDC7, active compounds read low) was 0.913. For the same compound, the normalized growth (locus YDL028C, strain MPS1, active compounds read low) was 0.847 (active), the normalized growth (locus YDL101C, strain DUN1, active compounds read low) was 0.897 (active) and the normalized growth (locus YDL108W, strain KIN28, active compounds read low) was 0.892 (active). For the same compound, the normalized growth (locus YDL132W, strain cdc53, active compounds read low) was 0.872 (active), the normalized growth (locus YDL214C, strain PRR2, active compounds read low) was 0.642 (active) and the normalized growth (locus YDR052C, strain DBF4, active compounds read low) was 0.882 (active). The normalized growth (locus YDR054C, strain cdc34, active compounds read low) was 0.88, the normalized growth (locus YDR226W, strain ADK1, active compounds read low) was 0.859 (active) and the normalized growth (locus YDR477W, strain SNF1, active compounds read low) was 0.505 (active). The normalized growth (locus YER123W, strain YCK3, active compounds read low) was 0.435 (active), the normalized growth (locus YER133W, strain GLC7, active compounds read low) was 0.57 (active) and the normalized growth (locus YFL009W, strain cdc4, active compounds read low) was 0.851 (active). The normalized growth (locus YFL029C, strain CAK1, active compounds read low) was 0.876 (active), the normalized growth (locus YFR003C, strain YPI1, active compounds read low) was 0.905 and the normalized growth (locus YFR019W, strain FAB1, active compounds read low) was 0.527 (active). The normalized growth (locus YFR028C, strain CDC14, active compounds read low) was 0.86 (active), the normalized growth (locus YGR040W, strain KSS1, active compounds read low) was 0.497 (active) and the normalized growth (locus YGR052W, strain FMP48, active compounds read low) was 0.62. For the same compound, the normalized growth (locus YGR092W, strain DBF2, active compounds read low) was 0.487, the normalized growth [1] was 0.183 (active) and the normalized growth [2] was 0.645. For the same compound, the normalized growth (locus YHR082C, strain KSP1, active compounds read low) was 0.688, the normalized growth (locus YHR205W, strain SCH9, active compounds read low) was 0.531 (active) and the normalized growth (locus YIL147C, strain SLN1, active compounds read low) was 0.889 (active). For the same compound, the normalized growth [3] was 0.163 (active), the normalized growth (locus YJL128C, strain PBS2, active compounds read low) was 0.946 and the normalized growth (locus YJL157C, strain FAR1, active compounds read low) was 0.655 (active). The normalized growth (locus YJR016C, strain ILV3, active compounds read low) was 0.891 (active), the normalized growth (locus YJR066W, strain TOR1 (second series), active compounds read low) was 0.718 and the normalized growth [4] was 0.411 (active). For the same compound, the normalized growth (locus YKL048C, strain ELM1, active compounds read low) was 0.884, the normalized growth (locus YKL067W, strain YNK1, active compounds read low) was 0.634 (active) and the normalized growth (locus YKL101W, strain HSL1, active compounds read low) was 0.716 (active). The normalized growth (locus YKL193C, strain SDS22, active compounds read low) was 0.888 (active), the normalized growth (locus YKL203C, strain TOR2, active compounds read low) was 0.555 (active) and the normalized growth [5] was 0.578 (active). The normalized growth (locus YLR133W, strain CKI1, active compounds read low) was 0.655 (active), the normalized growth (locus YLR403W, strain SFP1, active compounds read low) was 0.469 (active) and the normalized growth (locus YML070W, strain DAK1, active compounds read low) was 0.643 (active). The normalized growth (locus YMR001C, strain CDC5, active compounds read low) was 0.881 (active), the normalized growth (locus YMR205C, strain PFK2 (second series), active compounds read low) was 0.735 (active) and the normalized growth (locus YMR277W, strain FCP1, active compounds read low) was 0.863 (active). For the same compound, the normalized growth (locus YNL006W, strain LST8, active compounds read low) was 0.892 (active), the normalized growth (locus YNL020C, strain ARK1, active compounds read low) was 0.659 (active) and the normalized growth (locus YNL161W, strain CBK1, active compounds read low) was 0.898 (active). The normalized growth [6] was 0.618, the normalized growth (locus YNL207W, strain RIO2, active compounds read low) was 0.867 (active) and the normalized growth (locus YNL222W, strain SSU72, active compounds read low) was 0.876 (active). The normalized growth (locus YNL307C, strain MCK1 (second series), active compounds read low) was 0.565 (active), the normalized growth (locus YOL078W, strain AVO1, active compounds read low) was 0.893 and the normalized growth (locus YOL136C, strain PFK27, active compounds read low) was 0.715. The normalized growth (locus YOR061W, strain CKA2, active compounds read low) was 0.17 (active), the normalized growth (locus YOR119C, strain RIO1, active compounds read low) was 0.521 (active) and the normalized growth [7] was 0.637. The normalized growth (locus YOR329C, strain SCD5, active compounds read low) was 0.901 (active), the normalized growth (locus YPL031C, strain PHO85, active compounds read low) was 0.471 (active) and the normalized growth (locus YPL153C, strain RAD53, active compounds read low) was 0.517 (active). For the same compound, the normalized growth (locus YPL204W, strain HRR25, active compounds read low) was 0.477 (active), the normalized growth (locus YPL209C, strain IPL1, active compounds read low) was 0.89 (active) and the normalized growth [8] was 0.64 (active). The normalized growth (locus YPR025C, strain CCL1, active compounds read low) was 0.893 (active), the normalized growth (locus YPR106W, strain ISR1, active compounds read low) was 0.915 and the normalized growth (locus YPR111W, strain DBF20, active compounds read low) was 0.875. For the same compound, the normalized growth (strain NNK1, active compounds read low) was 0.921 and the normalized growth (strain TSCII, active compounds read low) was 0.858 (active).
For `CC(=O)OCC(=O)[C@@]1(O)[C@@H](C)CC2C3CCC4=CC(=O)C=C[C@]4(C)[C@@]3(F)[C@@H](O)C[C@@]21C` (some centres undefined), the normalized growth [1] was 1.06, the normalized growth [2] was 1.05 and the normalized growth [3] was 1.01. It also gave a normalized growth [4] of 1, a normalized growth [5] of 0.994 and a normalized growth [6] of 0.991. It also gave a normalized growth [7] of 1.05 and a normalized growth [8] of 1.06.
